# MCF10A rerep = A quantitative high throughput screen for small molecules that induce DNA re-replication in MCF 10a normal breast cells; MCF 10A DNA re-replication, Hoechst nuclear intensity, 48 h; Potency, µM (highest dose often 46.1 µM), for the others: at the highest dose activity, positive = re-replication, most hits filed as activators; 350,000 tested, 2.9% active; AID 624296, 2012; note: % of control where 0% means no effect; nearly all actives have a fitted effect of over 50% in size
# KB-V1 MDR tox = qHTS assay for MDR1-selective chemotherapeutics: Primary screen using the drug-selected MDR subline cells KB-V1 | Potency, µM (series often up to 46.1 µM), usual class: cytotoxic | KB-V1 MDR cells viability, CellTiter-Glo, 72 h | 400,000 tested, 3.4% active; note: % is set by controls: 0 for no effect and ±100 for the full control effect; nearly all actives have a fitted effect of over 60% in size
#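 Cytotoxicity toward P-gp-expressing KB-V1 cells was determined as loss of CellTiter-Glo luminescence after 72 h at 37 degrees C. Compounds were tested in quantitative HTS format across a concentration range, with curves fitted to normalized data.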
# PINK1 modulator = A Quantitative High throughput Screen to Identify Chemical Modulators of PINK1 Expression; PINK1 immunofluorescence, high-content cytometry, 24 h; Potency, µM (series often up to 76.6 µM), for the others: at the highest dose activation (PINK1 increase), most hits filed as activators; 410,000 tested, 0.2% active; AID 624263, 2012; active = well fitted activation curve with a large enough effect; inconclusive = small, poorly fitted or top-dose-only effect; cell line not stated here; note: % of control where 0% means no effect; nearly all actives have a fitted effect of over 65% in size
#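 Cells are seeded, rested 12 hours, then given compound at five concentrations or DMSO for 24 hours. After fixation, blocking and antibody staining, PINK1 amount and mitochondrial localization are scored; CCCP serves as control.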
# SW480 rereplic = A quantitative high throughput screen for small molecules that induce DNA re-replication in SW480 colon adenocarcinoma cells; Potency, µM (doses to about 46.1 µM), inactives show top-dose re-replication activation, most hits filed as activators; 340,000 tested, 1.8% active; SW480 DNA re-replication, Hoechst DNA content imaging, 48 h; note: % of control where 0% means no effect; nearly all actives have a fitted effect of over 55% in size
#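 Readout is total intensity of Hoechst-stained nuclei, excited at 405 nm and collected at 500-530 nm. Compound treatment lasted 48 hr at 37 C in 5% CO2 before staining.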
# KB-3-1 tox = qHTS assay for MDR1-selective chemotherapeutics: Primary screen using the parental adenocarcinoma cell KB-3-1; 400,000 tested, 1.4% active; KB-3-1 viability, CellTiter-Glo ATP luminescence, 72 h; Potency, µM (top dose mostly 46.1 µM), hits mostly cytotoxic; AID 1347075, 2019; note: % is set by controls: 0 for no effect and ±100 for the full control effect; nearly all actives have a fitted effect of over 60% in size
#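 72 h, 37 °C compound treatment of KB-3-1 parental cells; CellTiter-Glo added, 10 min, luminescence read. Data corrected against DMSO-only plates and normalized before curve fitting.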
# TSG101-PTAP inh = qHTS Assay for Iinhibitors of HIV-1 Budding by Blocking the Interaction of PTAP/TSG101; 340,000 tested, under 10 active; AID 493005, 2010; Potency, µM (top dose mostly 115 µM), inactives show at the highest dose activity change, negative = inhibition, usual class: inhibitors; Tumor susceptibility gene 101 protein (Homo sapiens), Q99816; Fluorescence polarization, FITC-PTAP peptide / Tsg101 binding; active = well fitted inhibition curve with a large enough effect in the main read-out, with a control signal flat, not every such curve was filed as active; inconclusive = small, poorly fitted or top-dose-only effect, or effect the other way, or a change in a side signal; inactive = no such curve, though single readings can be large or run the other way; note: % of control where 0% means no effect
# Target sequence (Q99816 whole entry, looked up): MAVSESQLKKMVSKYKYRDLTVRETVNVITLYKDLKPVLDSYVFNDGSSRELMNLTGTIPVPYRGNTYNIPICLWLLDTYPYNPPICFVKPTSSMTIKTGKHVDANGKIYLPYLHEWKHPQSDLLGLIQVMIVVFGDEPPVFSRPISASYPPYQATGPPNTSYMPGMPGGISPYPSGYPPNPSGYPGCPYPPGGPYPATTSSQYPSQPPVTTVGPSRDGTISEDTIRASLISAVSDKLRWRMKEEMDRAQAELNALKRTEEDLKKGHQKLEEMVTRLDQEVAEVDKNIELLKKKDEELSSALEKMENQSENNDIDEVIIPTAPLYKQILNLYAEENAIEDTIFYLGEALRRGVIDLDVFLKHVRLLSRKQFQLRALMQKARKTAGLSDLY
#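 Steps: Tsg101 binding domain dispensed (10 uM final), compounds pinned in DMSO, FITC-labeled PTAP-motif peptide added (50 nM final); after 20 min binding at room temperature, polarization measured.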
# * marks the source's active call; other numbers are inactive results; i = inactive; ? = inconclusive; · = no result shown; [ ] = dose if it differs, or a comment. Shown are actives, neighbours in structure and some others; about 6.8% of the full set was active somewhere. Unless noted, calls come from the whole dose curve; as a rule, active = well fitted curve in the direction sought with a large enough effect; inconclusive = small, poorly fitted or top-dose-only effect, or another doubt; inactive = no such curve, though single readings can be large; an effect the other way counts as inactive or inconclusive. Potency is the fitted concentration of half-maximal effect.
SMILES,MCF10A rerep,KB-V1 MDR tox,PINK1 modulator,SW480 rereplic,KB-3-1 tox,TSG101-PTAP inh
COCCCNC(=S)N1CCCN(c2nc3c(C)c(C)ccc3cc2C#N)CC1,-4%,i,2%,6%,i,0%
CCNc1ccc(-c2nc(-c3ccco3)no2)cc1[N+](=O)[O-],·,?,11%,·,i,·
C=CCc1ccc(OCC(O)CN2CCC(Cc3ccccc3)CC2)c(OC)c1 (stereo not given),7%,21µM*,?,?,i,-1%
CCOC(=O)NC(=O)/C(C#N)=N\Nc1ccc(Cl)cc1,-2%,i,-1%,2%,i,-1%
O=C(Nc1nnc(SCc2cccc(F)c2)s1)c1ccco1,0.29µM*,i,3%,-76%,i,-2%
CCc1ccc2c(c1)C1(NN=C(c3ccc(C)cc3)S1)C(=O)N2 (stereo not given),6.5µM*,?,-3%,?,?,2%
O=C(Nc1cnccn1)c1ccncc1,-5%,i,16%[38.3 µM],0%,i,-8%
CC(C)OCCCN1C(=O)c2[nH]nc(-c3ccccc3O)c2C1c1cccc(Cl)c1 (stereo not given),?,16µM*,0%,?,?,-4%
O=C(COC(=O)c1c2c(nc3ccccc13)/C(=C\c1cccs1)CCC2)Nc1ccccc1,?,2.3µM*,3%,13µM*,12µM*,0%
CC(C)(C)OC(=O)N(Cc1ccccc1)Cc1ccccc1OCc1cccc(NC(=O)c2ccccc2)c1,?,?,0%,0%,?,-9%
O=C(COc1ccc(Br)cc1)Nc1cccc2cccnc12,·,i,0%,·,i,·
CCCn1c(=O)c2sccc2n2c(CCCC(=O)Nc3cccc(CC)c3)nnc12,·,·,2%,·,·,·
O=[N+]([O-])c1ccc(NS(=O)(=O)c2ccc(Cl)c(Cl)c2)cc1,·,?,16µM*,·,?,·
CC(=O)c1cccc(NC(=O)C2Cc3c(-c4ccco4)ccnc3O2)c1 (stereo not given),·,4.6µM*,1%,·,?,·
CC(=O)c1cccc(NC(=O)Cc2ccc(NC(=O)N3CCCCc4ccccc43)cc2)c1,·,i,0%,·,i,·
CN(C(=O)CSc1ncnc2sccc12)C1CCCCC1,3%,5.2µM*,6%,-4%,i,-4%
C=C[C@H](CC(C)C)N(Cc1ccccc1)S(=O)(=O)N(Cc1ccccc1)[C@H](C=C)CC(C)C,·,i,·,·,i,·
COc1ccc(C(=O)Cc2ccc(OC)c(OC)c2)c(OC)c1,-10%,13µM*,·,-5%,i,-9%
COc1ccc(Nc2cnn(-c3nc4ccccc4s3)c(=O)c2Cl)cc1,?,21µM*,?,10%,?,-3%
O=C(CCNS(=O)(=O)c1cccc2nsnc12)NC1CCCc2ccccc21 (stereo not given),2%,i,0%,-1%,i,-4%
COc1ccc(CNc2ccnc(-c3ccccc3C(F)(F)F)n2)c(OC)c1,·,·,3%,·,·,·
CC(C)CNC(=O)COC(=O)c1c2c(nc3ccccc13)/C(=C\c1cccs1)CC2,?,?,0%,6.5µM*,i,-5%
CC(C)(C)OC(=O)N(CCc1ccccc1)Cc1ccccc1OCc1ccc(NC(=O)C2CCC2)cc1,6.5µM*,?,1%,?,?,4%
CC1CCc2c(sc3ncnc(N4CCOCC4)c23)C1 (stereo not given),18%,15µM*,-4%[38.3 µM],0%,i,-4%
Cc1ccc(OCC(=O)N(Cc2ccc(N(C)C)cc2)C2CCS(=O)(=O)C2)cc1 (stereo not given),-1%,i,0%,7%,i,-3%
SMILES,MCF10A rerep,KB-V1 MDR tox,PINK1 modulator,SW480 rereplic,KB-3-1 tox,TSG101-PTAP inh
Cc1cccc(CCNC(=O)c2ccc3c(c2)nc2n3CCOC2)c1,·,·,1%,·,·,·
CCN(C[C@H]1N[C@@](Cc2ccccc2)(C(=O)OC)[C@H]2C(=O)N(C)C(=O)[C@@H]12)C(=O)c1ccc(C(C)(C)C)cc1,-14%,i,2%,-1%[9.22 µM],i,-6%
O=C(NCc1ccccc1)c1cc(-c2cccc(O)c2)on1,?,i,-1%,6.5µM*,i,-3%
Cc1cc(C(=O)CN2c3cccc4cccc(c34)S2(=O)=O)c(C)n1C,3.7µM*,i,4%,3.3µM*,?,-3%
COc1cc(/C=C/c2nc3ccccc3c(=O)[nH]2)cc(OC)c1OC,18µM*,i,6%,3.3µM*,2.9µM*,-3%
CC(=O)Nc1ccc(N2CCOCC2)c(S(=O)(=O)Nc2ccccc2Cl)c1,·,i,0%,·,i,·
COc1ccccc1C(=O)NCCn1cc(SCC(=O)Nc2ccccc2F)c2ccccc21,·,?,2%,·,i,·
Fc1ccc(CN2CCN(C(c3ccccc3)c3ccccc3)CC2)cc1,11%,i,40µM*,21%,i,-4%
c1cncc(-c2nc(N3CCCCCC3)c3ccccc3n2)c1,6%,4.1µM*,0%,-7%,i,1%
COc1cc(C2C(=O)N(C3CCCCCC3)CC(=O)N2Cc2ccccc2)ccc1OC(C)C (stereo not given),·,·,7%,·,·,·
O=C/C(=C\Nc1ccc(Cl)cn1)c1nc2ccccc2o1,?,i,3%,13%,i,-4%
COc1ccc(C2Nc3ccccc3C(=O)N2c2ccc(F)cc2)cc1COc1ccc(NC(C)=O)cc1 (stereo not given),·,i,0%,·,i,·
CCn1c(SCC(=O)N2c3ccccc3Sc3ccccc32)nnc1-c1ccco1,-4%,i,·,5%,i,-6%
O=C(CCN1Cc2ccccc2OC(c2ccccc2F)C1)N1CCC(N2CCCC(O)C2)CC1 (stereo not given),·,·,6%,·,·,·
O=C(N/N=C/c1c(O)ccc2ccccc12)Nc1ccccc1,12%,?,12%,134%,?,5%
NCCCCNc1ncnc2ccc(-c3ccc4c(c3)OCO4)cc12,·,i,·,·,i,·
Cc1cccc(NC(=O)c2ccccc2NC(=O)C2CCCCC2)c1C,8%,18µM*,3%[38.3 µM],-1%,i,-6%

# Screening results: PubChem, National Center for Advancing Translational Sciences (NCATS)
